Data taken from PubChem BioAssay (NCI).
Several values for one entry are separate records, joined by “and”; a condition that tells them apart may be missing. Identical values can stand only once. The panel holds about 83,000 compounds, 20% with a hit somewhere; the sample as a whole holds those more often.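 Method: cells in 96-well plates; compound added at one concentration; 48 h incubation; percent growth measured; values under 10 scored active.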 Activity calls are given as the source filed them.

What was measured:
Experiment in all cases: NCI-60 one-dose screen, 48 h (100 = growth as untreated, 0 = no growth, -100 = all killed)
Conditions in all cases: 10 µM unless noted
[1] = test system: SK-MEL-2 melanoma
[2] = test system: SN12C renal
[3] = test system: UO-31 renal
[4] = test system: TK-10 renal
[5] = test system: ACHN renal
[6] = test system: CAKI-1 renal
[7] = test system: A498 renal
[8] = test system: HL-60(TB) leukemia
[9] = test system: CCRF-CEM leukemia
[10] = test system: MOLT-4 leukemia
[11] = test system: SR leukemia
[12] = test system: RPMI-8226 leukemia
[13] = test system: OVCAR-8 ovarian
[14] = test system: OVCAR-5 ovarian
[15] = test system: OVCAR-4 ovarian
[16] = test system: SK-OV-3 ovarian
[17] = test system: OVCAR-3 ovarian
[18] = test system: HS 578T breast
[19] = test system: EKVX NSCLC
[20] = test system: IGROV1 ovarian

Structure (SMILES) | growth [1] | growth [2] | growth [3] | growth [4] | growth [5] | growth [6] | growth [7] | growth [8] | growth [9] | growth [10] | growth [11] | growth [12] | growth [13] | growth [14] | growth [15] | growth [16] | growth [17] | growth [18] | growth [19] | growth [20]
O=[N+]([O-])c1ccc(P(=O)(O)O)cc1 | 103% (inactive) | 101% (inactive) | 81.5% (inactive) | 101% (inactive) | 98.8% (inactive) | 95.7% (inactive) | 125% (inactive) | 105% (inactive) | 97.1% (inactive) | 102% (inactive) | 94.8% (inactive) | 108% (inactive) | 103% (inactive) | 101% (inactive) | 96.2% (inactive) | 99.8% (inactive) | 113% (inactive) | 108% (inactive) | – | –
O=CC1(c2ccccc2)CCN(Cc2ccccc2)CC1 | 117% (inactive) | 107% (inactive) | 83.9% (inactive) | 115% (inactive) | 112% (inactive) | 97.9% (inactive) | – | 97.8% (inactive) | 102% (inactive) | 99.4% (inactive) | 97.8% (inactive) | 102% (inactive) | 105% (inactive) | 107% (inactive) | 103% (inactive) | 114% (inactive) | 105% (inactive) | 115% (inactive) | 101% (inactive) | 108% (inactive)
CC1=C(C)C(=O)O[C@@H]([C@](C)(O)[C@]2(O)CC[C@@]3(O)[C@@H]4C[C@H]5O[C@]56CC=CC(=O)[C@]6(C)[C@H]4CC[C@]23C)C1 | -24.6% (active) | 3.65% (active) | -24.3% (active) | -48% (active) | -72.4% (active) | -49% (active) | -59.9% (active) | -36.9% (active) | – | -12.7% (active) | -23.5% (active) | -19.2% (active) | -7.94% (active) | 21.7% (inactive) | – | -19% (active) | -59.6% (active) | 9.59% (active) | – | -36.7% (active)
N#CC(N)c1ccccc1 (stereo not given) | 122% (inactive) | 104% (inactive) | 86.3% (inactive) | 109% (inactive) | 105% (inactive) | 102% (inactive) | 81.2% (inactive) | – | 107% (inactive) | 108% (inactive) | 101% (inactive) | 99% (inactive) | 106% (inactive) | 101% (inactive) | 110% (inactive) | 115% (inactive) | 106% (inactive) | 98.5% (inactive) | – | 115% (inactive)
Cc1ccc(NC(=O)c2cc3ccccc3cc2O)c(C)c1 | – | – | – | – | – | – | – | 54.3% (inactive) | – | – | – | – | – | – | – | – | – | – | – | –
CN(N)/N=N/c1nc[nH]c1[N+](=O)[O-] | – | – | – | 79.1% [100 µM] (inactive) and 9.85% [100 µM] (active) | – | – | – | – | – | – | – | – | – | – | – | – | – | – | – | –
C=C1C(=O)OC2/C=C(\C)CC/C=C(/C)CC(OC(=O)/C(=C/CO)CO)C12 (stereo not given) | – | – | – | -78.7% [100 µM] (active) and -88.5% [100 µM] (active) | – | – | – | – | – | – | – | – | – | – | – | – | – | – | – | –
CCOC(=O)C1C(c2ccco2)C2(C#N)C(=N)OC1(C)C2(C#N)C#N (stereo not given) | – | – | – | 83.8% [100 µM] (inactive) and 19.2% [100 µM] (inactive) | – | – | – | – | – | – | – | – | – | – | – | – | – | – | – | –
COc1cc(C=C2C(=O)NC(=O)NC2=O)ccc1O | – | 96.5% (inactive) | 94.4% (inactive) | 127% (inactive) | 101% (inactive) | – | 69% (inactive) | – | – | – | – | – | 93.7% (inactive) | 92% (inactive) | 101% (inactive) | 107% (inactive) | 110% (inactive) | 123% (inactive) | 153% (inactive) | 105% (inactive)
CCCC[C@@H]1CCN2C[C@@H](O)[C@@H](O)[C@@H]2[C@H]1O | – | – | – | 113% [100 µM] (inactive) and 98.7% [100 µM] (inactive) | – | – | – | – | – | – | – | – | – | – | – | – | – | – | – | –
c1ccc2nc(-c3ccc4ccccc4n3)ccc2c1 | – | – | – | – | – | – | – | 101% (inactive) | – | – | – | – | – | – | – | – | – | – | – | –
Cc1cc[n+](CCc2ccccc2)cc1 | – | 102% (inactive) and 105% (inactive) | 57.8% (inactive) and 85.1% (inactive) | 91.8% (inactive) and 106% (inactive) | 103% (inactive) | 97% (inactive) and 98.7% (inactive) | 83.9% (inactive) and 93.6% (inactive) | 97.8% (inactive) and 95.8% (inactive) | 101% (inactive) | 90.4% (inactive) and 101% (inactive) | 101% (inactive) | 115% (inactive) | 95.7% (inactive) and 99.1% (inactive) | 88.3% (inactive) and 116% (inactive) | 90.3% (inactive) and 104% (inactive) | 116% (inactive) and 115% (inactive) | 104% (inactive) and 118% (inactive) | 105% (inactive) | – | 94.7% (inactive) and 82.5% (inactive)
C[N+]1(C)CCCC1c1cccnc1 (stereo not given) | 112% (inactive) | 99.8% (inactive) | 99.7% (inactive) | 111% (inactive) | 114% (inactive) | 98.2% (inactive) | – | 117% (inactive) | 97.6% (inactive) | 102% (inactive) | 97.8% (inactive) | 99.4% (inactive) | 104% (inactive) | 109% (inactive) | – | 108% (inactive) | 108% (inactive) | 89.2% (inactive) | – | –
O=C1c2ccccc2C(=O)N1N1CC1c1ccccc1 (stereo not given) | – | 104% (inactive) | 91.3% (inactive) | 107% (inactive) | 104% (inactive) | 95.7% (inactive) | 104% (inactive) | 102% (inactive) | 94.7% (inactive) | 83.5% (inactive) | 77.9% (inactive) | 101% (inactive) | 112% (inactive) | 113% (inactive) | 101% (inactive) | 102% (inactive) | 107% (inactive) | 112% (inactive) | – | 95.4% (inactive)
O=c1c2ccccc2nc(-c2ccccc2Cl)n1-c1nnc(C(F)(F)F)s1 | – | 21.9% (inactive) | 19.4% (inactive) | 42% (inactive) | 51.8% (inactive) | 3.51% (active) | -7.82% (active) | 1.24% (active) | 7.41% (active) | 3.92% (active) | -6.69% (active) | 0.839% (active) | 32.7% (inactive) | 78.2% (inactive) | 37.5% (inactive) | 25.7% (inactive) | 18.7% (inactive) | 26.7% (inactive) | – | –
